Bioassay records: PubChem, National Center for Advancing Translational Sciences (NCATS)
Sampled rows, rich in hits. Any-hit rate of the full collection: about 19%.
Pf growth 96h: P. falciparum growth inhibition at 96 hours. 320,000 compounds, 6.9% hits. P. falciparum luciferase reporter growth, 96 h. Potency, µM (top dose mostly 28.7 µM), inactives show top-dose activity change, negative = inhibition, most hits filed as inhibitors. AID 504834; further: potency means the concentration at half of the fitted maximal effect; on the % scale 0 is the no-effect control and ±100 the full control effect
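P. falciparum expressing integrated firefly luciferase, in erythrocytes at 2% hematocrit, 0.05% parasitemia, incubated with compounds 96 h at 37 C, 5% CO2. Growth inhibition read as loss of luminescence; two-generation exposure targets delayed-death apicoplast inhibitors.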
CHX counter: counter-screen for Shiga toxin inhibitors: cycloheximide protein synthesis inhibition. cell reporter, cycloheximide protein synthesis inhibition counterscreen. max response, %. 300,000 compounds, 12% hits; in the data active means max response mostly above about 13%, no sharp cut-off; inactive means mostly below about 14%; further: read at 38.3 µM for the half of the compounds with a filed dose; 0% is about no effect
Lassa entry inh: inhibitors of Lassa virus binding or cell entry; Lassa virus pseudotype entry inhibition, cell reporter; Potency, µM (doses to about 37.9 µM), without a hit: top-dose activity change, negative = inhibition, actives largely listed as inhibitors; 300,000 compounds, 1.2% hits; AID 540256; calls by dose curve; tested in HEK293 cells; further: potency means the concentration at half of the fitted maximal effect; on the % scale 0 is the no-effect control and ±100 the full control effect; nearly all actives have a fitted effect of over 50% in size
Marburg entry inh: blocks Marburg virus binding to or entry into cells. 300,000 compounds, 1.8% hits. Potency, µM (titrated, usually from 37.8 µM), for inactives: at the highest dose activity change, negative = inhibition, actives largely listed as inhibitors. Marburg virus pseudotyped entry inhibition, cell reporter; calls by dose curve; tested in HEK293 cells; further: potency means the concentration at half of the fitted maximal effect; on the % scale 0 is the no-effect control and ±100 the full control effect
Shiga inhibitor: blocks Shiga toxin action in Vero cells; Vero cells, Shiga toxin protein synthesis inhibition reporter; 290,000 compounds, 9.2% hits; inhibition, % at 38.7 µM; in the data active means inhibition mostly above about 28%, no sharp cut-off; inactive means mostly below about 43%; further: 0% is about no effect
Pf growth 48h: P. falciparum growth inhibition at 48 hours (one generation); 310,000 compounds, 5.9% hits; P. falciparum luciferase growth in erythrocytes, 48 h; AID 504832; Potency, µM (top dose mostly 28.7 µM), inactives show at the highest dose activity change, negative = inhibition, hits mostly inhibitors; further: potency means the concentration at half of the fitted maximal effect; on the % scale 0 is the no-effect control and ±100 the full control effect
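Erythrocytes infected with P. falciparum carrying an integrated firefly luciferase reporter (2% hematocrit, 0.1% parasitemia final) were exposed to compounds in RPMI 1640 with 0.5% Albumax at 37 C, 5% CO2. Growth inhibition was scored as reduced luminescence.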
Numbers without * were called inactive; [ ] = remark or other dose. Unless noted, the call rests on the fitted dose curve; in most records, active means well fitted inhibition curve with a large enough effect; inconclusive means small, poorly fitted or top-dose-only effect, or another doubt; inactive means no such curve, though single readings can be large or run the other way.

CC1=C(Sc2ccccn2)C(=O)NC(C)(C)C1 was read as CHX counter 1.2, Lassa entry inh -1.4%, Marburg entry inh 11.6%, Shiga inhibitor -16.7 and Pf growth 48h 13.2%.
COc1ccccc1/C=N/NC(=O)c1ccc(-c2ccccc2)cc1 was read as Pf growth 96h 38.0%, CHX counter 5.7, Lassa entry inh -5.7%, Marburg entry inh 1.0%, Shiga inhibitor -5.2 and Pf growth 48h 1.4%.
Screening Cc1cccc(-c2noc(C3CCCCC3)n2)c1 returned CHX counter 54.6*, Lassa entry inh inconclusive, Marburg entry inh inconclusive, Shiga inhibitor 198.5* and Pf growth 48h 163.8%.
For Cc1ccc(C(=O)N2CCCN(c3nc4cc5c(cc4cc3C#N)OCO5)CC2)cc1 the results were Pf growth 96h -13.2%, CHX counter -1.2, Lassa entry inh inconclusive, Marburg entry inh inconclusive, Shiga inhibitor -21.4 and Pf growth 48h inconclusive.
CCOC(=O)C/C(C)=N/NC(=O)c1cccs1 was read as Pf growth 96h 170.2%, CHX counter 22.1*, Lassa entry inh 2.6%, Marburg entry inh 28.4%, Shiga inhibitor 71.4* and Pf growth 48h 99.2%.
Cc1ccc(-c2csc(NC(=O)CSc3nc(C)cc(=O)[nH]3)n2)cc1 was read as Pf growth 96h inconclusive, CHX counter 30.7*, Lassa entry inh 11.1%, Marburg entry inh -8.5% and Shiga inhibitor 28.1.
Screening Cc1ccc(Cn2nc(C)cc2C(=O)Nc2ccc(Cl)cc2)cc1 returned Pf growth 96h inconclusive, CHX counter 38.6*, Lassa entry inh 3.0%, Marburg entry inh -29.3%[46.1 µM], Shiga inhibitor 72.4* and Pf growth 48h inconclusive.
Screening COc1cc(OC)cc(C(=O)NCCS(=O)(=O)N2CCN(Cc3ccccc3)CC2)c1 returned Pf growth 96h inconclusive, Lassa entry inh 1.2%, Marburg entry inh 2.0%[46.1 µM] and Pf growth 48h 1.6%.
Screening COCCN(CCOC)c1ncnc2c1cnn2-c1ccccc1 returned Pf growth 96h 64.4%, CHX counter 15.1*, Marburg entry inh -0.2%, Shiga inhibitor 34.2* and Pf growth 48h 45.6%.
For O=C(CN1CCN(Cc2ccc(Cl)cc2)CC1)N/N=C/c1cccc(F)c1 the results were Pf growth 96h 5.1%, CHX counter 1.9, Lassa entry inh inconclusive, Marburg entry inh inconclusive, Shiga inhibitor -1.5 and Pf growth 48h -1.9%.
For CN(CC(=O)NC1CCN(Cc2ccccc2)CC1)S(=O)(=O)c1ccc2c(c1)c(=O)n(C)c(=O)n2C the results were Pf growth 96h -2.0%, CHX counter 0.2, Lassa entry inh 4.2%[46.1 µM], Marburg entry inh 5.5%[46.1 µM], Shiga inhibitor -2.3 and Pf growth 48h -2.4%.
Screening Cc1cc(C)c(C2C(C#N)=C(N)Oc3n[nH]c(C)c32)cc1CN1CCOCC1 (configuration not stated) returned Pf growth 96h 1.4%, CHX counter -1.3, Lassa entry inh -13.8%, Marburg entry inh 6.7% and Shiga inhibitor -11.9.
Screening CCOC(=O)c1c(N)sc(C(=O)N2CCCC2)c1C returned Pf growth 96h -10.7%, CHX counter -2.5, Lassa entry inh 1.9%, Marburg entry inh 0.0%[46.1 µM] and Shiga inhibitor -6.2.
For O=C(CN1CCCC1)Nc1ccc2c(c1)CCC2 the results were Pf growth 96h -4.9%, CHX counter 23.5*, Lassa entry inh -10.2%, Marburg entry inh -13.3%[46.1 µM], Shiga inhibitor 34.8* and Pf growth 48h 50.7%.
Cc1cc(C(=O)CSc2nnc(NCc3ccccc3)s2)c(C)n1C was read as Pf growth 96h 52.7%, CHX counter 1.0, Lassa entry inh inconclusive, Marburg entry inh -12.7%, Shiga inhibitor -5.7 and Pf growth 48h inconclusive.
Screening COC(=O)c1ccc(N2OC3(C)C=CC2CC3)cc1 (configuration not stated) returned Pf growth 96h 59.7%, CHX counter 56.1*, Lassa entry inh 3.3%, Marburg entry inh inconclusive, Shiga inhibitor active and Pf growth 48h 121.5%.
